The results in this text go back to PubChem BioAssay (NCI).

What all share (test): NCI-60 one-dose screen, 48 h (100 = growth as untreated, 0 = no growth, -100 = all killed)
Holding throughout (settings): 10 µM unless noted

In assay [1] the test system is SR leukemia.
The subject of assay [2] is RPMI-8226 leukemia.
The test system of assay [3] is OVCAR-8 ovarian.
The test system of assay [4] is OVCAR-5 ovarian.
For assay [5], the system named is OVCAR-4 ovarian.
For assay [6], the system named is SK-OV-3 ovarian.
Assay [7] relates to IGROV1 ovarian.
For assay [8], the system named is OVCAR-3 ovarian.
In assay [9] the test system is HS 578T breast.
Assay [10] concerns NCI/ADR-RES ovarian.
Assay [11] relates to T-47D breast.
Assay [12] concerns BT-549 breast.
Assay [13] relates to MDA-MB-435 melanoma.
For assay [14], the system named is SW-620 colon.
In assay [15] the test system is MCF7 breast.
In assay [16] the test system is HCT-116 colon.
Assay [17] deals with HCC-2998 colon.
The subject of assay [18] is KM12 colon.

Compounds without any hit were thinned out: in the full panel of roughly 83,000, 20% have a hit.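 Activity criterion: percent growth below 10, measured after cells in 96-well plates were exposed to a single compound concentration for 48 hours.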 Unmarked numbers belong to inactive results. Activity calls are given as the source filed them.

Take `COc1cc(/C=C2\C(=O)N(CCCOc3cc(O)c4c(=O)cc(-c5ccccc5)oc4c3)c3ccccc32)cc(OC)c1O`: the growth in assay [1] was 31.9%; in [2], 86.7%; in assay [3], 84.7%; in [4], 110%; in assay [5], 83.6%; in [6], 91.6%. Moreover, the growth is 77.2% in assay [7]; 44.5% in assay [8]; 70.4% in assay [9]; 64% in assay [10]; 44.6% in assay [11]; 49.7% in assay [12]. Also, the growth in assay [13] is -35.1% (active); in assay [14] it was 38.4%; in assay [15] it was 48.9%; in assay [16] it was 63.7%; in [17], 82.9%; in assay [18], 62.2%.
Regarding `CNC(=O)c1cc(Oc2ccc3c(c2)sc2nc(-c4ccc(Cl)c(C(F)(F)F)c4)cn23)ccn1`, the growth in assay [1] was 41.6%; in assay [2], 33.9%; in assay [3], 52.5%; in assay [4] it was 100%; in assay [5], 65%; in assay [6] it was 78%. Besides, the growth was 86.3% in [7]; 74.2% in assay [8]; 80.3% in assay [9]; 60.9% in assay [10]; 25.7% in assay [11]; 45.9% in assay [12]. The growth in assay [13] was 65.8%; in [14], 68.6%; in [15], 36.8%; in [16], 41%; in assay [17], 80.5%; in assay [18], 82.6%.
In the case of `COc1ccc(C/C(C)=C(\c2ccc(Cl)cc2)c2ccc(OCCCN(C)C)cc2)cc1`, the growth in assay [1] is -31.7% (active); in assay [2], -2.97% (active); in assay [3] it was 86.2%; in assay [4], 70.8%; in [5] it was 92.9%; in assay [6], 99.1%. The growth in assay [7] is 62.8%; in [8], 79.4%; in assay [9] it was 75.6%; in assay [10], 88.7%; in assay [11], 62.1%; in assay [12], 91.3%. The growth is 60.8% in assay [14]; 16.2% in [15]; 60.3% in assay [16]; 47.1% in [17]; 68.6% in assay [18].
For `CCOC(=O)C(CCN(C)C)c1ccccc1` (configuration not stated), the growth in assay [1] is 97.8%; in assay [2], 98.2%; in assay [3], 111%; in assay [4], 88.7%; in assay [5], 100%; in assay [6] it was 104%. Moreover, the growth is 104% in assay [7]; 96.4% in assay [8]; 98% in assay [9]; 103% in assay [10]; 103% in assay [11]; 97.3% in assay [12]. Moreover, the growth in [14] was 108%; in assay [15] it was 92.7%; in [16], 104%; in [17] it was 96.3%; in assay [18], 104%.
Consider `CCN1C(=O)N(CC)C2C1NN=c1s/c(=C\c3ccc(OC)cc3)c(=O)n12` (configuration not stated), for which the growth in assay [1] is 12.1%; in assay [2] it was 20.6%; in assay [3], -2.81% (active); in assay [4], 29.4%; in assay [5], 46.3%; in assay [6], 40.5%. In addition, the growth in assay [7] is 19.6%; in assay [8], -16.5% (active); in assay [9] it was 21.6%; in assay [10], 0.931% (active); in assay [11], 57.3%; in assay [12] it was 9.76% (active). The growth was -23.7% (active) in assay [13]; 22.8% in assay [14]; 14.4% in assay [15]; 9.53% (active) in [16]; 15.4% in assay [17]; 10.5% in assay [18].
In the case of `Nc1cccc(-c2ccc(COc3ccc(CC4SC(=O)NC4=O)cc3)cc2)c1` (configuration not stated), the growth was 26.8% in assay [1]; 53.8% in [2]; 70.1% in assay [3]; 92.2% in [4]; 56.4% in [5]; 62.1% in assay [6]. Besides, the growth in assay [7] was 57.5%; in assay [8] it was 49.9%; in [9] it was 59.8%; in assay [10], 47.1%; in [11], 50.3%; in assay [12] it was 58.7%. Further, the growth in assay [13] is -17.7% (active); in assay [14], 34.2%; in [15] it was 37.7%; in assay [16] it was 32.1%; in [17], 87.4%; in [18], 33.3%.
Consider `C/C(=C(\c1ccc(OCCN2CCCCCC2)cc1)c1ccc(OC(=O)c2ccccc2)cc1)c1ccc(Cl)cc1`, for which the growth in assay [1] was -16.1% (active); in assay [2], 13.1%; in [3], 42.6%; in assay [4], 68.5%; in assay [5], 37.5%; in assay [6] it was 77.1%. For the same molecule, the growth is 46.7% in [7]; 61.8% in assay [8]; 42% in assay [9]; 59% in [10]; 42.6% in [11]; 68.5% in [12]. In addition, the growth in assay [13] is 56%; in [14] it was 25.8%; in assay [15], 14.5%; in assay [16], 17.9%; in [17] it was 60.7%; in [18] it was 32.1%.
On to `O=C(N/N=C/c1ccc(Cl)cc1)c1ccc(NC(=O)c2ccccn2)cc1`, for which the growth was 43.3% in assay [1]; 62.1% in assay [2]; 46.1% in [3]; 67.6% in assay [4]; -77.6% (active) in assay [5]; 53.9% in assay [6]. The growth is 30.9% in assay [7]; 0.827% (active) in [8]; 53.9% in [9]; 53.2% in [10]; 52.1% in assay [11]; 62.7% in assay [12]. Besides, the growth is 63.8% in assay [13]; 71.5% in assay [14]; 52.3% in [15]; 5.15% (active) in assay [16]; 72.3% in assay [17]; 73.2% in assay [18].
